This is an account of results in PubChem BioAssay (Tox21).

A number with no mark means an inactive call. Where a call stands in place of a potency, no number is given. Calls of active or inactive are those of the source. Calls follow the shape of the dose curve; as a rule, active = well fitted curve in the direction sought with a large enough effect in the repeat runs; inconclusive = weak or mixed curves; inactive = flat fitted curve, though single readings scatter.

The first experiment is described as follows: qHTS assay to test for compound auto fluorescence at 460 nm (blue) in HepG2 cell free culture (AID 720685). To be noted: Cell-free culture medium, blue autofluorescence 405/460 nm; series mostly up to 91.3 µM. In outline: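 Cell-free plates of MEM plus 10% FBS received 23 nL compound or DMSO vehicle; blue-channel (405/460 nm) intensity scored against triamterene as reference fluorophore.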
For orientation: In qHTS, concentration-response curves come from the screen itself.
In the case of `O=S(=O)(Oc1ccc(Cl)cc1)c1ccccc1`, the compound was classed as inactive.

For `CN1CCN(C(c2ccccc2)c2ccccc2)CC1`, the fluorescence, % of fluorescent control was -0.0233% [at 18.6 µM].

Consider `COS(=O)(=O)C(F)(F)F`, for which the result was inactive.

As for `C=C(C)C(=O)OCC`, the compound was classed as inactive.

With `CCC(Cl)CCC(Cl)C(Cl)CC(Cl)C(Cl)C(Cl)CCl` (stereo unspecified), the result was inactive.

On to `O=[N+]([O-])c1ccc2[nH]ncc2c1`, for which the call was inactive.

For `O=S(c1cc(Cl)cc(Cl)c1O)c1cc(Cl)cc(Cl)c1O`, the outcome was inactive.

As to `Clc1ccc(Cn2c(CN3CCCC3)nc3ccccc32)cc1`, the fluorescence, % of fluorescent control was 0.0634% [at 18.6 µM].

As for `O=C1c2ccccc2S(=O)(=O)N1CCCCN1CCN(c2ncccn2)CC1`, the call was inactive.

For the compound `C/C(=C(\CCOP(=O)(O)O)SC(=O)c1ccccc1)N(C=O)Cc1cnc(C)nc1N`, the fluorescence, % of fluorescent control was -0.035% [at 18.6 µM].

Take `CCC(C)(C)CC`: the outcome was inactive.

Consider `NC(=O)C(c1ccccc1)(c1ccccc1)[C@@H]1CCN(CCc2ccc3c(c2)CCO3)C1`, for which the compound was called inactive.

`O=C(c1ccc(F)cc1)C1CCN(CCn2c(=S)[nH]c3ccccc3c2=O)CC1`: the compound was called inactive.

Consider `COc1ccc(C(=O)c2ccc(OC)cc2O)c(O)c1`, for which the outcome was inactive.

For `CCCCC(CC)COC(=O)CCCCCCCCC(=O)OCC(CC)CCCC` (stereo unspecified), the compound was classed as inactive.

`c1ccc(CNCCNCc2ccccc2)cc1`: the outcome was inactive.

In the case of `C#CCN(C)CCCOc1ccc(Cl)cc1Cl`, the call was inactive.

In the case of `CC(=O)c1ccc2c(c1)N(CCCN(C)C)c1ccccc1S2`, the fluorescence, % of fluorescent control was 0.0422% [at 18.6 µM].

`CCCCCCCCCCCCCCCCCCOS(=O)(=O)O`: the result was inactive.

Turning to `Brc1c2ccccc2cc2ccccc12`, the compound was classed as inactive.

On to `O=C(NCCO[N+](=O)[O-])c1cccnc1`, for which the outcome was inactive.

On to `CCOc1ccc(O)cc1`, for which the result was inactive.

Consider `C=C1[C@H]2CC[C@@H]3[C@H]2C(C)(C)CCC[C@]13C`, for which the result was inactive.

Turning to `CCCCC(CC)CN1C(=O)C2C3C=CC(C3)C2C1=O` (stereo unspecified), the result was inactive.

`CC(C)CC(=O)C1C(=O)c2ccccc2C1=O`: the outcome was inactive.

As to `CC1OC(=O)C(C)OC1=O` (stereo unspecified), the outcome was inactive.

Turning to `OC(CN1CCC(Cc2ccc(F)cc2)CC1)c1ccc(Cl)cc1` (stereo unspecified), the compound was called inactive.

As for `CCCCC(=O)OCC(=O)[C@H]1[C@H](C)C[C@H]2[C@@H]3C[C@H](F)C4=CC(=O)C=C[C@]4(C)[C@@]3(F)[C@@H](O)C[C@@]21C`, the result was inactive.

With `CC(C)C[C@H]1C(=O)N2CCC[C@H]2[C@]2(O)O[C@](NC(=O)[C@@H]3C=C4c5cccc6[nH]c(Br)c(c56)C[C@H]4N(C)C3)(C(C)C)C(=O)N12`, the result was inactive.

As to `CC(C)(CO)[N+](=O)[O-]`, the compound was called inactive.

Turning to `O=C(OCCc1ccccc1)c1ccccc1`, the compound was called inactive.

As for `COc1ccc(S(=O)(=O)N2C(=O)[C@@](c3ccccc3OC)(N3C[C@H](O)C[C@H]3C(=O)N(C)C)c3cc(Cl)ccc32)c(OC)c1`, the call was inactive.

Regarding `O=C1OC(CN2CCOCC2)CN1/N=C/c1ccc([N+](=O)[O-])o1` (stereo unspecified), the fluorescence, % of fluorescent control was -0.135% [at 18.6 µM].

For the compound `OC[C@H]1O[C@@H](OCCc2ccc(O)cc2)[C@H](O)[C@@H](O)[C@@H]1O`, the outcome was inactive.

Take `Cc1[nH]c(C)c(Cl)c(=O)c1Cl`: the compound was classed as inactive.

For `CCCCCCCN`, the compound was classed as inactive.

For `C[Si](C)(CCCN)O[Si](C)(C)CCCN`, the compound was called inactive.

For the compound `CCOC(=O)C(F)(F)F`, the outcome was inactive.

Another experiment in a line: qHTS assay to test for compound auto fluorescence at 535 nm (green) in HepG2 cell free culture (AID 720686). As to conditions: Cell-free medium, green autofluorescence 485/535 nm; series mostly up to 91.3 µM.
Regarding `O=S(=O)(Oc1ccc(Cl)cc1)c1ccccc1`, the Potency entry was “inactive”.

Take `CN1CCN(C(c2ccccc2)c2ccccc2)CC1`: the fluorescence, % of fluorescein control was 0.0024% [at 18.6 µM].

Consider `COS(=O)(=O)C(F)(F)F`, for which the Potency entry was “inactive”.

Turning to `C=C(C)C(=O)OCC`, the Potency result is “inactive”.

As to `CCC(Cl)CCC(Cl)C(Cl)CC(Cl)C(Cl)C(Cl)CCl` (stereo unspecified), the Potency result is “inactive”.

Turning to `O=[N+]([O-])c1ccc2[nH]ncc2c1`, the Potency result is “inactive”.

For the compound `O=S(c1cc(Cl)cc(Cl)c1O)c1cc(Cl)cc(Cl)c1O`, the Potency result is “inactive”.

As to `Clc1ccc(Cn2c(CN3CCCC3)nc3ccccc32)cc1`, the fluorescence, % of fluorescein control was -0.0084% [at 18.6 µM].

As to `O=C1c2ccccc2S(=O)(=O)N1CCCCN1CCN(c2ncccn2)CC1`, the Potency result is “inactive”.

In the case of `C/C(=C(\CCOP(=O)(O)O)SC(=O)c1ccccc1)N(C=O)Cc1cnc(C)nc1N`, the fluorescence, % of fluorescein control is -0.0244% [at 18.6 µM].

Turning to `CCC(C)(C)CC`, the Potency entry is “inactive”.

As to `NC(=O)C(c1ccccc1)(c1ccccc1)[C@@H]1CCN(CCc2ccc3c(c2)CCO3)C1`, the Potency entry was “inactive”.

Regarding `O=C(c1ccc(F)cc1)C1CCN(CCn2c(=S)[nH]c3ccccc3c2=O)CC1`, the Potency entry was “inactive”.

With `COc1ccc(C(=O)c2ccc(OC)cc2O)c(O)c1`, the Potency result is “inactive”.

On to `CCCCC(CC)COC(=O)CCCCCCCCC(=O)OCC(CC)CCCC` (stereo unspecified), for which the Potency result was “inactive”.

In the case of `c1ccc(CNCCNCc2ccccc2)cc1`, the Potency entry was “inactive”.

For the compound `C#CCN(C)CCCOc1ccc(Cl)cc1Cl`, the Potency result was “inactive”.

`CC(=O)c1ccc2c(c1)N(CCCN(C)C)c1ccccc1S2`: the fluorescence, % of fluorescein control was -0.0543% [at 18.6 µM].

For `CCCCCCCCCCCCCCCCCCOS(=O)(=O)O`, the Potency entry is “inactive”.

For `Brc1c2ccccc2cc2ccccc12`, the Potency entry is “inactive”.

`O=C(NCCO[N+](=O)[O-])c1cccnc1`: the Potency result is “inactive”.

For `CCOc1ccc(O)cc1`, the Potency entry was “inactive”.

In the case of `C=C1[C@H]2CC[C@@H]3[C@H]2C(C)(C)CCC[C@]13C`, the Potency entry is “inactive”.

For the compound `CCCCC(CC)CN1C(=O)C2C3C=CC(C3)C2C1=O` (stereo unspecified), the Potency entry is “inactive”.

Turning to `CC(C)CC(=O)C1C(=O)c2ccccc2C1=O`, the Potency entry was “inactive”.

Consider `CC1OC(=O)C(C)OC1=O` (stereo unspecified), for which the Potency entry is “inactive”.

Regarding `OC(CN1CCC(Cc2ccc(F)cc2)CC1)c1ccc(Cl)cc1` (stereo unspecified), the Potency entry is “inactive”.

In the case of `CCCCC(=O)OCC(=O)[C@H]1[C@H](C)C[C@H]2[C@@H]3C[C@H](F)C4=CC(=O)C=C[C@]4(C)[C@@]3(F)[C@@H](O)C[C@@]21C`, the Potency result was “inactive”.

Consider `CC(C)C[C@H]1C(=O)N2CCC[C@H]2[C@]2(O)O[C@](NC(=O)[C@@H]3C=C4c5cccc6[nH]c(Br)c(c56)C[C@H]4N(C)C3)(C(C)C)C(=O)N12`, for which the Potency result is “inactive”.

Consider `CC(C)(CO)[N+](=O)[O-]`, for which the Potency entry was “inactive”.

`O=C(OCCc1ccccc1)c1ccccc1`: the Potency result was “inactive”.

On to `COc1ccc(S(=O)(=O)N2C(=O)[C@@](c3ccccc3OC)(N3C[C@H](O)C[C@H]3C(=O)N(C)C)c3cc(Cl)ccc32)c(OC)c1`, for which the Potency entry is “inactive”.

As for `O=C1OC(CN2CCOCC2)CN1/N=C/c1ccc([N+](=O)[O-])o1` (stereo unspecified), the fluorescence, % of fluorescein control was -0.14% [at 18.6 µM].

As to `OC[C@H]1O[C@@H](OCCc2ccc(O)cc2)[C@H](O)[C@@H](O)[C@@H]1O`, the Potency result is “inactive”.

With `Cc1[nH]c(C)c(Cl)c(=O)c1Cl`, the Potency entry is “inactive”.

Take `CCCCCCCN`: the Potency entry is “inactive”.

With `C[Si](C)(CCCN)O[Si](C)(C)CCCN`, the Potency result is “inactive”.

`CCOC(=O)C(F)(F)F`: the Potency result was “inactive”.
